Assay outcomes (PubChem)
Rows were chosen to be rich in hits. Some 2.6% of all compounds tested hit in one or more screens of this group.
Bim-Mcl-1 = inhibitors of Bim-Mcl-1 interaction, human; Q07820; Bead-based flow cytometry, Bim peptide-Mcl-1 binding; inhibition, % at 10 µM; 190,000 compounds, 0.1% hits; in the data active = inhibition above about 40%
MCL1 BIM primary = inhibitors of human MCL1 binding to BIM-BH3 peptide; AID 2057; inhibition, % at 10.9 µM; GST-MCL1 / FITC-Bim-BH3 fluorescence polarization; 320,000 compounds, 0.68% hits;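 active = inhibition above the mean inhibition of all tested compounds plus 3 SD, set per campaign, cut at about 40% in these data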;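 note: higher means more loss of mP so more displacement of Bim peptide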
Mcl1-Bid inh = disrupts binding of human Mcl-1 to Bid peptide; AID 1021; Q07820; inhibition, % at 21.7 µM; TR-FRET Mcl-1/Bid-Dy647 peptide binding, 1536-well; 220,000 compounds, 0.97% hits;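 active = compounds that cut the binding signal by more than half at the single screening dose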;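 note: His-tagged Mcl-1 with europium anti-His antibody binding Bid BH3 peptide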
Mcl1 Noxa PPI = Mcl-1/Noxa interaction inhibition. Q07820. TR-FRET Mcl-1/Noxa peptide binding, 2 h. inhibition, % at 21.7 µM. 220,000 compounds, 1.5% hits. AID 1022;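 active = compounds that cut the protein-peptide binding signal by more than 50% relative to plate controls in a single-dose test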;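 note: His-tagged Mcl-1 with rhodamine Noxa BH3 peptide and terbium anti-His antibody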
eIF4E 4G PPI = eIF4E/eIF4G interaction inhibition in translation initiation | 220,000 compounds, 0.37% hits | P63073+Q04637 | inhibition, % at 21.7 µM | TR-FRET eIF4E-eIF4GI(517-606) binding, 2 h;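 active = inhibition above about 30%, limit read from the data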
14-3-3 Bad PPI = disrupts binding of bovine 14-3-3 zeta to phospho-Bad peptide; TR-FRET 14-3-3zeta/Dy647-pBad peptide displacement, 1 h; inhibition, % at 21.7 µM; 220,000 compounds, 0.71% hits;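 active = inhibition above about 70%, limit read from the data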
Hits are given with their value; 0 = inactive; - = no result given; [ ] = dose if it differs, or a comment.

SMILES | Bim-Mcl-1 | MCL1 BIM primary | Mcl1-Bid inh | Mcl1 Noxa PPI | eIF4E 4G PPI | 14-3-3 Bad PPI
c1ccc2c(c1)oc1c(NCCN3CCOCC3)ncnc12 | 0 | 0 | 0 | 0 | 0 | 0
Cc1ccc(CNC(=O)CN(C)S(=O)(=O)c2cccs2)cc1 | 0 | 0 | 0 | 0 | 0 | 85.7
O=C1CC(c2ccco2)CC(O)=C1C=Nc1cc(Cl)cc(Cl)c1 (configuration not stated) | 0 | 0 | 0 | 0 | 52 | 0
CCCNC(=O)c1csc2c1CCCCC2 | 0 | 0 | 0 | 0 | 0 | 0
Cc1ccc(C(=O)C2C(c3cccs3)NC(=O)NC2(O)C(F)(F)F)cc1 (configuration not stated) | 0 | 0 | 63 | 0 | 0 | 0
O=C(Nc1cccc(C(F)(F)F)c1)c1cccnc1N1CCN(CCO)CC1 | 0 | 0 | 0 | 0 | 0 | 0
CCc1nn(C(C)C(=O)NCCc2ccc(OC)c(OC)c2)c(=O)c2cc3occc3n12 (configuration not stated) | 0 | 0 | 0 | 0 | 0 | 89
Cc1ccc(-c2nc(SCC(=O)N(C)c3c(N)n(Cc4ccccc4)c(=O)[nH]c3=O)n[nH]2)cc1 | - | 0 | - | - | - | -
O=C(O)C1=C[C@H](c2ccc(F)cc2)C[C@H](OCCCCO)O1 | - | 0 | 0 | 0 | 0 | 0
CCN(CC)Cc1c(NC(=O)c2ccccc2)sc(C)c1C | 0 | 0 | 0 | 0 | 0 | 0
O=C(c1ccco1)N1CCN(Cc2cc(=O)c(OCc3ccccc3F)co2)CC1 | - | 0 | - | - | - | -
CCOC(=O)c1c(NC(=O)c2ccccc2)sc2c(O)c(CN(CC)CC)ccc12 | 0 | 0 | 0 | 59 | 0 | 0
Cc1ccc(/C=C2\Oc3cc(OC(=O)N4CCOCC4)ccc3C2=O)cc1 | 0 | 0 | 0 | 0 | 0 | 0
CC(=O)NC(=O)Nc1sc(=S)n(C)c1C | 41 | 0 | 0 | 0 | 0 | 0
CCc1nc2ccccc2n1CCC(C)C | 0 | 0 | 0 | 0 | 0 | 0
COc1ccc(OCCC(=O)OCC(=O)NCc2ccc(F)cc2)cc1 | 0 | 0 | 0 | 0 | 0 | 0
COc1ccc(N2CCC(CNC(=S)Nc3cccc(C)c3)C2)cc1 (configuration not stated) | 0 | 0 | 0 | 73 | 0 | 0
Oc1ccc(/C=N/NC(=S)Nc2cccnc2)cc1O | 0 | 47 | 0 | 59 | 0 | 84[fluorescence artefact?]
O=C1Nc2ccccc2/C1=N/N=C/c1ccc(-c2ccc([N+](=O)[O-])cc2)o1 | 0 | - | 89 | 80 | 0 | 95
Clc1ccc(Cc2ccc(SCc3ccccc3)nn2)c(Cl)c1 | 0 | 0 | 0 | 0 | 0 | 72
O=C(N/N=C/c1cccc(F)c1)c1c(O)c2ccccc2[nH]c1=O | 0 | 0 | 50.7 | 64.2 | 0 | 0
CCCCn1c(N)c(N(CC(C)C)C(=O)C2CCN(S(=O)(=O)c3ccc(C)c(C)c3)CC2)c(=O)[nH]c1=O | - | 0 | - | - | - | -
COc1ccc(/C=C2/C(=O)N(Cc3ccccc3)N=C2C)cc1 | 0 | 0 | 0 | 0 | 0 | 0
CCc1nnc(NS(=O)(=O)c2ccc(NC(=S)NC(=O)/C=C/c3ccccc3)cc2)s1 | 0 | 0 | 0 | 58.4 | 0 | 0
CC(C)=CCC/C(C)=C/CN(CC(C)O)CC(C)O (configuration not stated) | 0 | 0 | 0 | 0 | 0 | 0
SMILES | Bim-Mcl-1 | MCL1 BIM primary | Mcl1-Bid inh | Mcl1 Noxa PPI | eIF4E 4G PPI | 14-3-3 Bad PPI
COc1ccc(S(=O)(=O)N2CCCC2CNC(=O)C(=O)NCc2cccs2)cc1 (configuration not stated) | - | 0 | - | - | - | -
COc1cc(NS(=O)(=O)c2ccc(NC(=S)NC(=O)c3sc4ccccc4c3Cl)cc2)ncn1 | 0 | 0 | 0 | 54.7 | 0 | 0
COC(=O)CCCC1=CC2=CC(=O)C(C)(OC(=O)c3cccs3)C(=O)C2=CN1Cc1ccco1 (configuration not stated) | - | 0 | 0 | 0 | 0 | 0
COc1ccccc1Nc1ccc(NS(=O)(=O)c2ccc(C(C)=O)cc2)cc1 | - | 0 | - | - | - | -
FC(F)(F)c1nc(=S)c2ccccc2[nH]1 | 86 | - | 0 | 0 | 0 | 0
COc1ccc(NC(=O)Nc2nc(C)cc(C)n2)c(OC)c1 | - | 0 | 0 | 0 | 0 | 0
CCC1CCCCN1CCCNC(=O)Cn1ncn2nc(-c3ccc(OC)cc3)cc2c1=O (configuration not stated) | - | 0 | - | - | - | -
Cc1cc(C)n(Cc2cccc(F)c2)c(=O)c1C#N | 0 | 0 | 96.5 | 0 | 0 | 0
CN(C)C(=O)CN(C)S(=O)(=O)c1ccc(Cl)cc1 | 0 | 0 | 0 | 0 | 0 | 0
COc1ccc2cc(C(=O)/C=C/c3cc(OC)c(O)c(OC)c3)ccc2c1 | - | 0 | - | - | - | -
CC(=O)N1CCCc2cc(S(=O)(=O)NC(C(=O)NC3CCCCC3)C(C)C)ccc21 (configuration not stated) | 0 | 0 | 0 | 0 | 0 | 0
Cc1[nH]n(-c2ccccc2)c(=S)c1C=Nc1cccc([N+](=O)[O-])c1 | 0 | 0 | 0 | 0 | 55 | 0
COc1cccc(C(=O)N2CCN(Cc3cc(Br)ccc3OC)CC2)c1 | 0 | 0 | 0 | 0 | 0 | 71.8
CCn1c(SCC(=O)Nc2ccccc2OC)nc2ccccc2c1=O | 0 | 0 | 0 | 0 | 69[fluorescence artefact?] | 0
O=C(O)c1ccccc1-n1ncc2c1/C(=C/c1ccc(Cl)cc1)CC2 | - | 0 | 0 | 0 | 0 | 79
CCc1ccccc1NC(=O)c1ccc(CN2CCC(Cc3ccccc3)CC2)cc1 | 0 | 0 | 0 | 0 | 0 | 0
C/C(=N/NC(=O)c1ccc(Br)o1)c1cccc(NC(=O)c2ccc(F)cc2)c1 | - | 0 | - | - | - | -
CC(=O)Oc1ccc2c(c1)OC(c1ccccc1)CC21CC(C)(C)NC(=S)N1 (configuration not stated) | 0 | 0 | 0 | 0 | 39 | 0
O=C(CSc1nnc(SCc2cccc3ccccc23)s1)N=Nc1c(O)[nH]c2ccccc12 | 0 | 0 | 78.7 | 60.2 | 0 | 0
COc1ccc(OC)c(-n2c(N)c(C(=O)NCC3CCCO3)c3nc4ccccc4nc32)c1 (configuration not stated) | 0 | - | 92.9 | 0 | 0 | 0
COc1ccc(C2NC(=S)NC(O)(C(F)(F)F)C2C(=O)c2cccs2)cc1 (configuration not stated) | 0 | 0 | 0 | 0 | 0 | 0
C#CCOCCOCCOCCNc1nc(N2CCN(C(=O)[C@H](Cc3ccc(O)cc3)n3cc([C@@H](N)C(C)CC)nn3)CC2)nc(N2CCN(C(=O)[C@H](Cc3cc4ccccc4[nH]3)n3cc([C@@H](N)C(C)CC)nn3)CC2)n1 (some centres not stated) | 0 | 0 | 68.8 | 0 | 0 | 0
c1ccc(-c2ccc3ccccc3n2)cc1 | - | 0 | - | - | - | -
Cc1ccccc1OCCCN1CCCC1 | 0 | 0 | 0 | 0 | 0 | 76
C=CCN1C(=O)/C(=C2/Sc3ccccc3N2CC)SC1=S | - | 0 | - | - | - | -
N#C/C(=C/c1ccc(N2CCCC2)c([N+](=O)[O-])c1)c1nc2ccccc2[nH]1 | 0 | 0 | 0 | 0 | 0 | 0
O=C(C1CCN(Cc2cc(Cl)ccc2O)CC1)N1CCN(Cc2ccccc2)CC1 | 0 | 0 | 0 | 0 | 82 | 0
Cn1cccc1Cc1nnc(SCC(=O)Nc2cccc(Cl)c2)n1-c1ccc(F)cc1 | 0 | 0 | 65.1 | 0 | 0 | 0
O=C1CCCN1CC(CN1CCOCC1)Sc1nnnn1-c1ccccc1 (configuration not stated) | 0 | 0 | 0 | 0 | 0 | 78.8
Cc1ccc(-c2nc(NCc3ccco3)c3ccccc3n2)cc1 | 0 | 0 | 0 | 0 | 0 | 0
